# Results published in PubChem BioAssay (NCATS).
# Records with an inconclusive call do not appear. Active and inactive are the calls of the source. Calls follow the shape of the full dose curve.
# Experiment: qHTS Assay for Lipid Storage Modulators (AID 1519); as to activity change, negative = inhibition: % is scaled to controls: 0 for no effect and ±100 for the full control effect
# Conditions: Drosophila S3 cells, BODIPY lipid droplet/cell ratio, laser cytometry, cells loaded with oleic acid
# Method in brief: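 Cells seeded at 5,000 per well were treated with compounds over a concentration series and loaded with oleic acid (400 uM, as added). Lipid droplet fluorescence (488 nm excitation, 500-530 nm channel) was read by laser-scanning cytometry and normalized to 20 uM Triacsin C.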
# [1] = measured here: cell count channel max response
# [2] = measured here: lipid channel max response
SMILES,"activity change, negative = inhibition (at 25.7 µM (top of the series))",max response [1],max response [2],"activity change, negative = inhibition (at 57.5 µM (top of the series))"
CC(C)(C)C(=O)OCOC(=O)[C@@H]1N2C(=O)[C@@H](NC(=O)[C@H](N)c3ccccc3)[C@H]2SC1(C)C,2.04% (inactive),-13%,-12.6%,
C=CCSCC1Nc2cc(Cl)c(S(N)(=O)=O)cc2S(=O)(=O)N1 (centres undefined),,6.41%,6.24%,8.24% (inactive)
C[n+]1ccccc1/C=N/O,,15.5%,23.8%,6.44% (inactive)
CCCCCC(C)N (centres undefined),,-12.5%,-21.2%,-8.69% (inactive)
CCOC(N)=O,,18.8%,25.8%,5.36% (inactive)
O=C(CCBr)N1CCN(C(=O)CCBr)CC1,,16.2%,29.1%,9.22% (inactive)
Cc1onc(-c2ccccc2)c1-c1ccc(S(N)(=O)=O)cc1,,11.6%,23.9%,13.7% (inactive)
O=C(O)COC(=O)Cc1ccccc1Nc1c(Cl)cccc1Cl,1.87% (inactive),-9.2%,-7.55%,
O=C(O)c1ccccc1OP(=O)(O)O,1.48% (inactive),3.1%,4.99%,
COc1ccc2cc(CCC(C)=O)ccc2c1,1.09% (inactive),-11.1%,-11.1%,
O=c1[nH]cnc2nc[nH]c12,,11.9%,19.1%,6.77% (inactive)
C[N+](C)(C)CC[N+]1(C)Cc2c(Cl)c(Cl)c(Cl)c(Cl)c2C1,,-22.8%,-20.9%,0.877% (inactive)
CC[N+](CC)(CC(=O)Nc1c(C)cccc1C)Cc1ccccc1,-1.02% (inactive),-6.23%,-4.81%,
CN/C(=C\[N+](=O)[O-])NCCSCc1csc(CN(C)C)n1,-0.861% (inactive),-17.1%,-17.9%,
NC(=O)NC1NC(=O)NC1=O (centres undefined),,2.56%,9.47%,4.87% (inactive)
CC[N+](C)(CC)CCOC(=O)C1c2ccccc2Oc2ccccc21,-1.37% (inactive),-9.32%,-11.4%,
CC1CCc2cc(F)cc3c(=O)c(C(=O)O)cn1c23 (centres undefined),,18.4%,28.6%,6.51% (inactive)
C1CCN2C[C@@H]3C[C@@H](CN4CCCC[C@@H]34)[C@H]2C1,,14.6%,18.3%,2.67% (inactive)
CC(N)CCCC(C)(C)O (centres undefined),,25.6%,35.7%,4.55% (inactive)
CN[C@@H]1[C@H](O)[C@H](NC)[C@H]2O[C@@]3(O)C(=O)C[C@@H](C)O[C@H]3O[C@@H]2[C@H]1O,,7.5%,3.08%,-5.49% (inactive)
CC(=O)N[C@@H](CC(C)C)C(=O)O,-0.448% (inactive),-13.9%,-14.5%,
C/C=C/C(=O)N(CC)c1ccccc1C,,2.55%,11.8%,9.1% (inactive)
CCc1cccc(CC)c1NC(=O)CN(CC(=O)O)CC(=O)O,1.96% (inactive),-4.83%,-3.06%,
C[C@@H](N)C(=O)O,,-10.1%,-15.3%,-5.25% (inactive)
Cc1[nH]c(C)c(Cl)c(=O)c1Cl,,4.05%,14%,7.41% (inactive)
CC(=O)Oc1cccc(O)c1,,7.77%,18.4%,7.58% (inactive)
CCCNC(C)(C)COC(=O)c1ccccc1,-1.27% (inactive),-4.93%,-6.33%,
CC(C)=CCC/C(C)=C/CO,,14.3%,29.9%,10.2% (inactive)
